Rows were chosen to be rich in hits. Some 2.1% of all compounds tested hit in one or more screens of this group.
GalR3 antag = GalR3 antagonists in HEK293 cells, primary screen, cell-based, fluorescence readout. Galanin receptor type 3 (Homo sapiens), O60755. HEK293 GalR3-CNG cAMP membrane potential fluorescence; galR3 body fused to GalR1 C-terminus. inhibition, % at 3 µM. 360,000 compounds, 0.44% hits;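 active = inhibition above the screen-wide average plus 3 SD, cut at about 13% in these data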;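 note: forskolin and galanin both at EC90 stimulate the cells; cAMP rise reported by CNG channel membrane potential dye signal; 0% = forskolin plus galanin with DMSO and 100% = forskolin alone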
Target sequence (O60755 1-299 limits assumed): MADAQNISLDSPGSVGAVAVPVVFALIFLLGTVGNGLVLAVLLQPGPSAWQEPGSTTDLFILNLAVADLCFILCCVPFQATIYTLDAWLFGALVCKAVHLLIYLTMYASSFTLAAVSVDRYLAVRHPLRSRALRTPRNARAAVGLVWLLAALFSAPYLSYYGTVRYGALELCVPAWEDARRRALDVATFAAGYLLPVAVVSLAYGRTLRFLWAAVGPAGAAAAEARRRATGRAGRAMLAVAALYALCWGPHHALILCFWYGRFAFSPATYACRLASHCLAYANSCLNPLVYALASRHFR
Gli-Sufu antag = Gli-Sufu pathway antagonists, primary screen, luciferase luminescence, Sufu-KO-LIGHT cells, uHTS; Sufu-KO-LIGHT fibroblasts, Gli luciferase reporter luminescence; inhibition, % at 5 µM; 340,000 compounds, 0.74% hits; AID 588413, 2011;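 active = inhibition above about 55%, limit read from the data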;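 note: 0% = DMSO-treated cells and 100% = wells with medium but no cells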
aDG glyco act = activators of alpha-DG glycosylation, primary screen, uHTS, Pro5-aDG cells, AlphaScreen. alpha-DG glycosylation AlphaScreen (IIH6); 0% Pro5, 100% B10-LARGE cell signal. activation, % at 10 µM. 360,000 compounds, 0.22% hits;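 active = activation of at least 8% versus controls, or a plate z-score of at least 8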;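 note: Pro5 are CHO cells carrying HIG-tagged alpha-DG that lacks glycosylation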
HIV Env fusion = inhibitors of HIV-1 Env-driven cell-cell fusion, primary screen, HeLa-JRFL effector, CEM21 target cells, luciferase; inhibition, % at 12.3 µM; 360,000 compounds, 1.1% hits;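 active = mean replicate inhibition score of at least 50 and every replicate individually at or above 50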;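 note: 0% = plate neutral controls and 100% = maraviroc near 300 nM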
NR2F2 inh = NR2F2 transcriptional activity inhibitors, primary screen, cell-based, luciferase reporter, HEK293T, luminescence; COUP transcription factor 2 (Homo sapiens), P24468; HEK293T NGFI-A luciferase reporter; inhibition, % at 8.6 µM; 370,000 compounds, 0.7% hits; AID 686940, 2013;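 active = inhibition above a per-plate cutoff, mean inhibition of test wells between control levels plus 3 SD, cut at about 38% in these data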;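 note: cells cotransfected with COUP-TFII expression vector driving the NGFI-A reporter; 0% = median of COUP-TF2 test wells and 100% = reporter-only cells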
Target sequence (P24468 whole entry, looked up): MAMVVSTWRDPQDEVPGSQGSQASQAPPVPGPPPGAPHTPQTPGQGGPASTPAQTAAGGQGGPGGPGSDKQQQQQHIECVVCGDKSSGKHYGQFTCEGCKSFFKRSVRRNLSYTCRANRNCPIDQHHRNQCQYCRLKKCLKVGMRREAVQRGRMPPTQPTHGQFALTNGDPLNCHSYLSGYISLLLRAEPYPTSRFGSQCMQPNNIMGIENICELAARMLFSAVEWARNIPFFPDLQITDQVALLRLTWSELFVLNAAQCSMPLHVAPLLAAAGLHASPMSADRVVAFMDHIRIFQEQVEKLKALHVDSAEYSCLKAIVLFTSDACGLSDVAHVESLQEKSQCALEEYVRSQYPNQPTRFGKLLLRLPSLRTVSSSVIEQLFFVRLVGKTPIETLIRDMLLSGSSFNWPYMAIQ
Numbers without * were called inactive; / = no result shown; [ ] = another dose, or the depositor's remark.

SMILES | GalR3 antag | Gli-Sufu antag | aDG glyco act | HIV Env fusion | NR2F2 inh
O=[N+]([O-])c1ccc2[nH]c3nc4ccccc4nc3c2c1 | -14.2 | 57.1* | 1.7 | -15.4 | 23.9
COC(=O)[C@]12C[C@H](CC(=O)NCc3cccc(C(F)(F)F)c3)C(=O)N(CCC3=CCCCC3)C1=C[C@H](C(C)(C)C)O[C@@H]2C | -2.1 | / | / | 101.3* | -8.8
COc1cc(/C=C2\CC/C(=C\c3cc(OC)c(O)c(OC)c3)C2=O)cc(OC)c1O | -0.5 | 12.0 | -0.2 | 76.7* | 32.0
C[C@@H]1CN([C@@H](C)CO)S(=O)(=O)c2ccc(-c3ccc(F)cc3)cc2O[C@@H]1CN(C)C(=O)C1CC1 | / | / | / | 13.4[16.7 µM] | /
CCC(=O)Nc1ccc2c(c1)OC[C@H](C)N(CC1CCCCC1)C[C@H](C)[C@@H](OC)CN(C)C2=O | / | / | / | 86.7*[16.7 µM] | /
O=C(C[C@H]1CC[C@@H](NC(=O)c2cccc(F)c2)[C@@H](CO)O1)NCc1ccc(Oc2ccccc2)cc1 | / | / | / | 70.8*[16.7 µM] | /
CC[C@@]12C(=O)N(c3cccc(F)c3)C(=O)N1[C@H](c1ccc(Br)cc1)[C@@H]1C(=O)N(C(C)(C)C)C(=O)[C@@H]12 | -5.9 | 0.0 | 0.2 | 97.9* | 12.0
O=C(NCC[C@H]1CC[C@H](NC(=O)C2CCOCC2)[C@@H](CO)O1)c1ccc(F)cc1 | / | / | / | -17.3[16.7 µM] | /
O=C(C[C@@H]1C[C@@H]2c3cc(NC(=O)C4CCC4)ccc3O[C@@H]2[C@H](CO)O1)NCC(F)(F)F | / | / | / | -8.9[16.7 µM] | /
CCNc1nc(SCC(=O)Nc2ccc(Cl)c(Cl)c2)nc(N(C)C)n1 | -0.1 | 21.3 | 1.2 | 17.6 | 10.5
Cc1noc(C)c1NC(=O)Nc1ccc2c(c1)CC(=O)N([C@@H](C)CO)C[C@H](C)[C@@H](CN(C)S(=O)(=O)c1ccc(Cl)cc1)O2 | / | / | / | 1.6[16.7 µM] | /
CCCCCCCCN1C(=O)[C@H](CC(=O)NCc2ccc(OC)c(OC)c2)C[C@@]2(C(=O)OC)CCCCC=C12 | -4.5 | / | -0.4 | 117.8* | 8.8
Cc1cc(C)c(NC(=O)c2ccc3c(c2)NC(=O)C(C)S3)c(C)c1 (stereo not given) | -5.0 | -0.6 | 0.0 | 1.8 | 4.8
O=C(c1ccccc1)N1CCC(c2nc(-c3ccc(S(=O)(=O)NCC4CCCO4)cc3)no2)CC1 (stereo not given) | -1.9 | 39.5 | 1.8 | 87.0* | 18.4
Clc1cc2cccnc2c2ncccc12 | -7.0 | 2.7 | 2.7 | / | 16.4
Cc1ccc(S(=O)(=O)Nc2ccc3c(c2)CC(=O)N([C@H](C)CO)C[C@H](C)[C@H](CN(C)S(=O)(=O)c2ccc(C)cc2)O3)cc1 | / | / | / | 89.6*[16.7 µM] | /
CCCCNc1c(-c2ccc(OC)c(Sc3ccc(OC)cc3)c2)nc2cnccn12 | -4.3 | 3.8 | 0.7 | -45.4 | -0.5
COc1ccc(/C=C2/CCc3ccccc3C2=O)cc1OC | -2.5 | 1.7 | 0.8 | 58.2* | -25.7
COc1ccc(-c2nnc(Nc3nc4c(OC)cccc4s3)o2)cc1 | -1.5 | -4.3 | -0.3 | 71.7* | -5.5
O=S(=O)(NCC(Nc1ccccc1)c1ccccc1)c1ccc(Cl)cc1 (stereo not given) | -0.7 | 1.7 | 0.2 | 98.4* | 3.8
Cc1ccc(P(=O)(c2ccc(C)cc2)[C@@H](NC(c2ccccc2)c2ccccc2)c2ccccc2)cc1 | -8.2 | / | -0.2 | -26.6 | 19.0
C[C@@H]1CN([C@H](C)CO)C(=O)Cc2cc(NC(=O)C3CC3)ccc2O[C@H]1CN(C)C | / | / | / | -7.4[16.7 µM] | /
CC(C)(C)NCC(O)COc1ccccc1C(=O)CCc1ccccc1 (stereo not given) | -11.3 | 2.6 | 2.5* | -9.5 | -12.4
Fc1ccc(-c2ccc3c(n2)CCCN3Cc2ccccn2)cc1 | 2.4 | / | / | -49.8 | -32.1
Cc1ccc(S(=O)(=O)N(C)C[C@H]2Oc3ccc(NC(=O)C4CCCCC4)cc3CC(=O)N([C@H](C)CO)C[C@H]2C)cc1 | / | / | / | 14.7[16.7 µM] | /
SMILES | GalR3 antag | Gli-Sufu antag | aDG glyco act | HIV Env fusion | NR2F2 inh
C[C@@H]1CN([C@@H](C)CO)C(=O)c2cc(C3=CCCCC3)cnc2O[C@@H]1CN(C)C(=O)CN1CCOCC1 | / | / | / | -3.8[16.7 µM] | /
O=C(C[C@H]1C[C@H]2c3cc(NC(=O)C4CCC4)ccc3O[C@H]2[C@@H](CO)O1)NCC(F)(F)F | / | / | / | 56.5*[16.7 µM] | /
COCC#Cc1cnc2c(c1)C(=O)N([C@H](C)CO)C[C@H](C)[C@H](CN(C)C(=O)Cc1ccncc1)O2 | / | / | / | -18.5[16.7 µM] | /
C[C@@H]1CCCCO[C@H](CN(C)Cc2ccc(C(F)(F)F)cc2)[C@H](C)CN([C@H](C)CO)C(=O)c2cc(NC(=O)c3ccccc3)ccc2O1 | / | / | / | 89.7*[16.7 µM] | /
O=C(NCCNc1ccc(Cl)cc1[N+](=O)[O-])c1ccccc1F | -9.4 | -16.4 | 0.0 | 1.2 | -15.4
O=[N+]([O-])c1cccc(NC(=S)NCc2ccncc2)c1 | -6.3 | 24.9 | -0.3 | 38.3 | 6.1
O=C(C[C@@H]1C[C@@H]2c3cc(NC(=O)C4CCC4)ccc3O[C@@H]2[C@@H](CO)O1)NCc1ccc2c(c1)OCO2 | / | / | / | 78.5*[16.7 µM] | /
C[C@@H]1CN([C@@H](C)CO)S(=O)(=O)c2ccc(-c3ccccc3)cc2O[C@@H]1CN(C)Cc1ccncc1 | / | / | / | 11.9[16.7 µM] | /
Cc1ccc(-c2ccc3c(c2)O[C@H](CN(C)Cc2cccnc2)[C@@H](C)CN([C@H](C)CO)S3(=O)=O)cc1 | / | / | / | 78.5*[16.7 µM] | /
CCCN(CCC)C(=O)CSc1nc2ccccc2c(=O)n1C1CCCC1 | -8.2 | 5.2 | 0.8 | 65.2* | 20.9
CCOC(=O)c1ccc(NC(=O)Nc2ccc(F)cc2)cc1 | -9.0 | -27.1 | 0.6 | 1.2 | -35.4
Cc1ccccc1-c1cnc2c(c1)C(=O)N([C@@H](C)CO)C[C@H](C)[C@H](CN(C)C(=O)c1cccnc1)O2 | / | / | / | -34.2[16.7 µM] | /
O=C(CCN1CCCCC1)NCC[C@H]1CC[C@@H](NC(=O)C2CC2)[C@@H](CO)O1 | / | / | / | 8.5[16.7 µM] | /
CCc1ccc(-c2nc(CN3CCC(C(=O)NCCc4ccc(OC)c(OC)c4)CC3)c(C)o2)cc1 | -0.5 | 9.3 | 3.3 | 68.4* | -1.6
O=C(Cc1ccccc1)Nc1ncnc2c1C(c1ccccc1)c1c(ccc3ccccc13)O2 (stereo not given) | -8.7 | 8.5 | 0.2 | 68.1* | 14.1
COc1ccc(S(=O)(=O)Nc2ccc3c(c2)CC(=O)N([C@H](C)CO)C[C@@H](C)[C@H](CN(C)S(=O)(=O)c2cccs2)O3)cc1 | / | / | / | 28.9[16.7 µM] | /
Cn1c(=O)c2c(ncn2CC(COCc2ccc(Cl)cc2)OCc2ccc(Cl)cc2)n(C)c1=O (stereo not given) | -3.6 | 14.2 | 0.3 | / | 25.2
O=C(C[C@H]1C[C@H]2c3cc(NC(=O)C4CCC4)ccc3O[C@H]2[C@H](CO)O1)NCc1ccc2c(c1)OCO2 | / | / | / | 81.1*[16.7 µM] | /
COc1ccc(N(CC(=O)NCCC2=CCCCC2)S(=O)(=O)c2ccccc2)cc1OC | -4.8 | 4.4 | 0.7 | 9.3 | 13.0

Screening data deposited in PubChem BioAssay by several laboratories.
